From PubChem BioAssay (EPA / NIEHS) come the findings set out here.

Read-out in test [1]: Interleukin-8 (IL8), CXCL8 (gene 3576)
In words: BSK_3C_IL8: BioMAP Diversity Plus: 3C Assay for Interleukin-8 (IL8) Biomarker Activity (AID 2283020). The settings on record: primary human endothelial cells (HUVEC); actives raise or lower the signal. Put shortly:
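Using DMSO-treated wells as the baseline, bidirectional curve fitting was applied to ELISA-measured IL-8 from human umbilical vein endothelial cultures sampled 24 h after compound addition.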

Read-out in test [2]: Monokine induced gamma interferon (MIG), CXCL9 (gene 4283)
In words: BSK_3C_MIG: BioMAP Diversity Plus: 3C Assay for Monokine induced gamma interferon (MIG) Biomarker Activity (AID 2283021).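 As to AC50: MIG protein level measured by immunoassay in the treated endothelial cultures.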 To be noted: primary human endothelial cells (HUVEC); actives raise or lower the signal. Put shortly: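 ELISA-measured MIG in dosed HUVEC 3C cultures at 24 h, analysed by bidirectional fitting with DMSO defining baseline activity.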

A short description of test [3]: BSK_3C_SRB: Viability Assessment in the BioMAP Diversity Plus: 3C Assay (AID 2283023).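 Also: fitted both ways against DMSO so a hit may be signal rise or drop.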 To be noted: primary human endothelial cells (HUVEC). Put shortly: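 Human umbilical vein endothelial cells in the 3C system, treated 24 h. Total protein measured by 0.1% sulforhodamine B staining after 10% TCA fixation, read at 560 nm; bidirectional fit versus DMSO.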
Read-out in test [4]: Matrix Metallopeptidase 1 (MMP1), MMP1 (gene 4312)
In words: BSK_BE3C_MMP1: BioMAP Diversity Plus: BE3C Assay for Matrix Metallopeptidase 1 (MMP1) Biomarker Activity (AID 2283024). The settings on record: primary human bronchial epithelial cells; actives raise or lower the signal. The essentials:
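In this multiplexed primary-cell system, human bronchial epithelium received chemicals for 24 h before an ELISA for MMP1. Values reflect bidirectional fits normalised to the DMSO baseline.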

The nature of test [5]: BSK_3C_Vis: BioMAP Diversity Plus: 3C Assay for Morphology Visualization (AID 2283025).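 Also: fitted both ways so gain or loss versus DMSO counts.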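 As to AC50: light microscopy image of cell morphology used as background control.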 To be noted: primary human endothelial cells (HUVEC). Put shortly:
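Light-microscopy morphology readout, 24 h exposure, human primary umbilical vein endothelium; analysed relative to DMSO with bidirectional fitting.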

Read-out in test [6]: Pselectin, SELP (gene 6403)
In words: BSK_4H_Pselectin: BioMAP Diversity Plus: 4H Assay for Pselectin Biomarker Activity (AID 2283026). The settings on record: primary human endothelial cells (HUVEC); actives raise or lower the signal. The essentials: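 Bidirectional fits against DMSO gave the endpoint. Cells: primary human umbilical vein endothelium, chemical-treated for 24 h before ELISA detection of P-selectin.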

Test [7] is described as follows: BSK_4H_SRB: Viability Assessment in the BioMAP Diversity Plus: 4H Assay (AID 2283027).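 Also: cells exposed to compound for 24 h before staining.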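 As to AC50: curves fitted both ways versus DMSO so AC50 may be loss or gain.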 The settings on record: primary human endothelial cells (HUVEC). Put shortly:
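Cytotoxicity readout: sulforhodamine B (0.1%) staining of total protein after 10% TCA fixation, measured at 560 nm in human umbilical vein endothelium at 24 h. DMSO set the baseline; fitting was bidirectional.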

Test [8] in a line: BSK_BE3C_SRB: Viability Assessment in the BioMAP Diversity Plus: BE3C Assay (AID 2283028).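 As to AC50: fitted both ways so AC50 may mark signal gain or loss versus DMSO.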 The settings on record: primary human bronchial epithelial cells. Put shortly:
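Human bronchial epithelial primary cells in confluent culture, 24 h after chemical dosing; total protein by 0.1% SRB staining after 10% TCA fixation, read at 560 nm. Bidirectional fitting versus DMSO baseline.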

Read-out in test [9]: Thrombomodulin, THBD (gene 7056)
In words: BSK_3C_Thrombomodulin: BioMAP Diversity Plus: 3C Assay for Thrombomodulin Biomarker Activity (AID 2283029). To be noted: primary human endothelial cells (HUVEC); actives raise or lower the signal. The essentials:
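In a multiplexed primary-cell system, human umbilical vein endothelium received chemical and was assayed 24 h later for thrombomodulin by ELISA. Parallel cultures were SRB-stained (0.1% SRB after 10% TCA fixation, read at 560 nm) to flag cytotoxicity.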

Read-out in test [10]: Urokinase-type plasminogen activator receptor (uPAR), PLAUR (gene 5329)
In words: BSK_4H_uPAR: BioMAP Diversity Plus: 4H Assay for Urokinase-type plasminogen activator receptor (uPAR) Biomarker Activity (AID 2283030). To be noted: primary human endothelial cells (HUVEC); actives raise or lower the signal. Put shortly:
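Human umbilical vein endothelial cells in the 4H system, 24 h after chemical dosing. Cell-surface uPAR measured by ELISA, fitted in both directions versus DMSO; cytotoxicity checked by SRB total protein in parallel cultures.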

Read-out in test [11]: Vascular endothelial growth factor receptor 2 (Homo sapiens) (UniProt P35968)
In words: BSK_4H_VEGFRII: BioMAP Diversity Plus: 4H Assay for Vascular endothelial growth factor receptor 2 (VEGFR2) Biomarker Activity (AID 2283031).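 As to AC50: cell-surface VEGFR2 protein level quantified by ELISA.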 The settings on record: primary human endothelial cells (HUVEC); actives raise or lower the signal. Put shortly: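 Primary human umbilical vein endothelial cells (4H system), 24 h exposure; cell-surface VEGFR2 measured by ELISA. Bidirectional fitting versus DMSO; cytotoxicity checked in parallel by SRB total-protein staining.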

Read-out in test [12]: Human Leukocyte Antigen - DR isotype (HLADR), HLA-DRA (gene 3122)
In words: BSK_BE3C_HLADR: BioMAP Diversity Plus: BE3C Assay for Human Leukocyte Antigen - DR isotype (HLADR) Biomarker Activity (AID 2283032). To be noted: primary human bronchial epithelial cells; actives raise or lower the signal. The essentials: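 BioMAP BE3C format: human bronchial epithelium, 24 h compound treatment, ELISA detection of HLA-DR, with bidirectional analysis relative to DMSO.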

Read-out in test [13]: Vascular cell adhesion molecule 1 (VCAM1), VCAM1 (gene 7412)
In words: BSK_4H_VCAM1: BioMAP Diversity Plus: 4H Assay for Vascular cell adhesion molecule 1 (VCAM1) Biomarker Activity (AID 2283033).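 As to outcome: cell-surface VCAM-1 protein measured by ELISA.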 To be noted: primary human endothelial cells (HUVEC); actives raise or lower the signal. The essentials:
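In this human endothelial (HUVEC) system, biomarker ELISA was run 24 h after compound addition, and total protein in parallel wells was assessed by SRB at 560 nm; DMSO served as negative control.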

Read-out in test [14]: Interferon-gamma inducible Protein 10 (IP10), CXCL10 (gene 3627)
In words: BSK_BE3C_IP10: BioMAP Diversity Plus: BE3C Assay for Interferon-gamma inducible Protein 10 (IP10) Biomarker Activity (AID 2283034). The settings on record: primary human bronchial epithelial cells; actives raise or lower the signal. Put shortly:
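BE3C cells (human bronchial epithelial, primary); 24 h exposure; ELISA for IP-10; DMSO-referenced bidirectional fit.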

Read-out in test [15]: Monokine induced gamma interferon (MIG), CXCL9 (gene 4283)
In words: BSK_BE3C_MIG: BioMAP Diversity Plus: BE3C Assay for Monokine induced gamma interferon (MIG) Biomarker Activity (AID 2283035). The settings on record: primary human bronchial epithelial cells; actives raise or lower the signal. Put shortly:
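hu bronchial epithelial 1° cells, 24 h cpd; MIG by ELISA; bidirectional fit, DMSO = baseline.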

Read-out in test [16]: Transforming growth factor beta 1 (TGFb1), TGFB1 (gene 7040)
In words: BSK_BE3C_TGFb1: BioMAP Diversity Plus: BE3C Assay for Transforming growth factor beta 1 (TGFb1) Biomarker Activity (AID 2283036;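 as to outcome: TGF-b1 protein level measured by ELISA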). The settings on record: primary human bronchial epithelial cells; actives raise or lower the signal. Put shortly:
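TGF-b1 measured via ELISA, 24 h after chemical dosing of human bronchial epithelial cells (BE3C). Overt cytotoxicity assessed in parallel by SRB (0.1%, TCA-fixed, 560 nm); analysis bidirectional relative to DMSO.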

Read-out in test [17]: Plasminogen activator inhibitor-1 (PAI1), SERPINE1 (gene 5054)
In words: BSK_BE3C_PAI1: BioMAP Diversity Plus: BE3C Assay for Plasminogen activator inhibitor-1 (PAI1) Biomarker Activity (AID 2283037). To be noted: primary human bronchial epithelial cells; actives raise or lower the signal. Put shortly: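 In this multiplexed primary-cell system, bronchial epithelial cells receive test chemical and are sampled at 24 h. PAI-1 is read by ELISA, with DMSO serving as negative control for bidirectional fitting.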

Read-out in test [18]: urokinase plasminogen activator (uPA), PLAU (gene 5328)
In words: BSK_BE3C_uPA: BioMAP Diversity Plus: BE3C Assay for urokinase plasminogen activator (uPA) Biomarker Activity (AID 2283038).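 As to outcome: uPA protein level quantified by ELISA in cell cultures; uPA read one day after compound addition.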 To be noted: primary human bronchial epithelial cells; actives raise or lower the signal. Put shortly:
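Primary human bronchial epithelial cells, uPA measured by ELISA 24 h after dosing. Bidirectional change relative to DMSO; cytotoxicity checked in parallel cultures by sulforhodamine B total-protein staining.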

Read-out in test [19]: Urokinase-type plasminogen activator receptor (uPAR), PLAUR (gene 5329)
In words: BSK_BE3C_uPAR: BioMAP Diversity Plus: BE3C Assay for Urokinase-type plasminogen activator receptor (uPAR) Biomarker Activity (AID 2283039).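 As to outcome: cells exposed to compound for one day before measurement.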 The settings on record: primary human bronchial epithelial cells; actives raise or lower the signal. Put shortly:
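Chemically treated human bronchial epithelial cells (lung primary) are assayed for uPAR by ELISA after 24 h, with data fitted in both directions using DMSO as negative control.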

SMILES strings stand for the structures. Activity calls are given as the source filed them. The calls were made as follows: active = hit-call score of the fitted dose curve at least 0.9, where 1 is the maximum; inactive = score below 0.9.

Usually AC50 stands for the concentration at which the activity in the assay is half-maximal. As for `C=C(C)[C@H]1Cc2c(ccc3c2O[C@@H]2COc4cc(OC)c(OC)cc4[C@@H]2C3=O)O1`, the AC50 in test [1] is 20 µM (active); in [3], 12.9 µM (active); in test [5], 0.468 µM (active); in test [6], 10.3 µM (active); in [7] it was 3.9 µM (active); in test [10], 4.41 µM (active). For the same compound, the AC50 in test [11] is 3.97 µM (active); in [12], 6.33 µM (active); in test [13], 8.68 µM (active); in [14] it was 20 µM (active). In addition, the result in test [2], in [4], in [8], in [9], in test [15] and in test [16] was inactive. The outcome in test [17], in [18] and in test [19] was inactive.

`COc1cccc(C(=O)NN(C(=O)c2cc(C)cc(C)c2)C(C)(C)C)c1C`: the outcome in test [1], in [2], in [3], in test [4], in test [6] and in test [7] was inactive. For the same compound, the outcome in [8], in test [9], in test [10], in [11], in test [12] and in [13] was inactive. Further, the outcome in test [14], in test [15], in test [16], in [18] and in [19] was inactive. For the same compound, the AC50 in [5] was 39 µM (active).

As for `FC(F)C(F)(F)OCC(Cn1cncn1)c1ccc(Cl)cc1Cl` (stereo not given), the outcome in test [1], in [2], in test [4], in test [7], in test [8] and in test [9] was inactive. The outcome in [11], in test [15], in test [16], in [17], in test [18] and in [19] was inactive. Also, the AC50 in test [3] was 20 µM (active); in test [5], 39 µM (active); in [6], 33.7 µM (active); in test [10] it was 31.7 µM (active); in test [12], 29.8 µM (active); in test [13], 29.7 µM (active). Moreover, the AC50 in test [14] is 26.4 µM (active).

For the compound `CC(C)N(C(=O)SCC(Cl)=C(Cl)Cl)C(C)C`, the AC50 in test [1] is 30.2 µM (active); in test [2] it was 38.3 µM (active); in test [3], 29.8 µM (active); in test [5], 37.2 µM (active); in test [6], 31.5 µM (active); in test [7], 33.4 µM (active). In addition, the AC50 in test [10] was 31.4 µM (active); in [11], 31.1 µM (active); in [13] it was 33.1 µM (active). Moreover, the outcome in [4], in test [8], in test [9], in test [12], in test [14] and in test [15] was inactive. Further, the outcome in [16], in test [18] and in test [19] was inactive.

Take `CCNc1nc(Cl)nc(NC(C)(C)C#N)n1`: the outcome in test [1], in test [2], in test [3], in test [4], in [5] and in test [6] was inactive. The outcome in [7], in [8], in test [9], in [10], in test [11] and in test [12] was inactive. For the same compound, the outcome in [13], in test [14], in test [15], in [16], in test [18] and in [19] was inactive.

With `COP(=O)(OC)OC(Br)C(Cl)(Cl)Br` (stereo not given), the AC50 is 34.9 µM (active) in test [1]; 35.2 µM (active) in test [2]; 28.8 µM (active) in test [3]; 16.3 µM (active) in test [5]; 13.2 µM (active) in [6]; 29 µM (active) in test [7]. Also, the AC50 in [8] was 25 µM (active); in [10] it was 27.9 µM (active); in [11], 31.1 µM (active); in test [12], 27.7 µM (active); in [13], 30.7 µM (active); in test [14], 30.3 µM (active). The AC50 in test [15] is 30.8 µM (active); in test [16] it was 33.1 µM (active); in [18], 32 µM (active); in [19] it was 36.6 µM (active). The result in [4] and in [9] was inactive.
